Common to all, as to test: NCI-60 one-dose screen, 48 h (100 = growth as untreated, 0 = no growth, -100 = all killed)
Holding throughout (details): 10 µM unless noted

Test [1] deals with T-47D breast.
The test system of test [2] is BT-549 breast.
Test [3] has as its system MDA-MB-435 melanoma.
Test [4] concerns SW-620 colon.
Test [5] has as its system MCF7 breast.
Test [6] concerns HCT-116 colon.
Test [7] deals with HCC-2998 colon.
Test [8] relates to KM12 colon.

The structures appear in SMILES notation. About 83,000 compounds went through this panel and 20% of them were active in at least one assay; those are over-represented in the sample as a whole.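 The test compound was applied at a single concentration to cells in 96-well plates for 48 hours, and percent growth was recorded.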 A number with no mark means an inactive call. Activity calls are given as the source filed them. The calls were made as follows: active = growth percent below 10; inactive = the rest.

Turning to `FC(F)(F)Oc1cccc(-c2cnc3ccc(-c4ccncc4)nn23)c1`, the growth in test [1] was -0.156% (active); in test [2] it was 25.2%; in test [3] it was 12.3%; in test [4], 23.2%; in test [5], 10.7%; in test [6], 10.8%. Further, the growth in test [7] was 32.5%; in test [8], 8.63% (active).
As to `C#CC#CC#CC#CC#CC#CC#CC#CC[C@@H]1OC[C@@H](COC(=O)O[C@@H](C(=O)O[C@H]2C[C@@]3(O)[C@@H](OC(=O)c4ccccc4)[C@@H]4[C@]5(OC(C)=O)CO[C@@H]5C[C@H](O)[C@@]4(C)C(=O)[C@H](OC(C)=O)C(=C2C)C3(C)C)[C@@H](NC(=O)c2ccccc2)c2ccccc2)O1`, the growth in test [1] is 91.3%; in test [2], 17%; in test [3], 101%; in test [4], 101%; in test [5], 13.6%; in test [6] it was 7.34% (active). Also, the growth in test [7] was -43.9% (active); in test [8], 96.6%.
For the compound `C[C@H](C(=O)N(CCc1ccc(Cl)c(Cl)c1)Cc1cncs1)[C@@H]1CC[C@H](C[C@H](C)n2cc(CN3CCC(c4ccc(Cl)cc4)CC3)nn2)O1`, the growth was 86.6% in test [1]; 95.1% in test [2]; 98.3% in test [3]; 97.5% in test [4]; 85.8% in test [5]; 92.5% in test [6]. Besides, the growth in test [7] is 112%; in test [8], 105%.
`CCOC(=O)c1nn(CC(O)c2ccccc2)c(NC(=O)Nc2cccc(F)c2)c1C` (configuration not stated): the growth in test [1] is 90.1%; in test [2] it was 101%; in test [3] it was 99.9%; in test [4], 95.9%; in test [5] it was 91.3%; in test [6], 96.4%. The growth in test [7] is 98.3%; in test [8] it was 104%.
For `COc1cc(C(=O)n2nc(N3CCOCC3)c3cc(-n4cccc4)ccc32)cc(OC)c1OC`, the growth in test [1] was 60.5%; in test [2], 56.2%; in test [3], 75.2%; in test [4], 67.5%; in test [5] it was 52.1%; in test [6], 48.6%. Also, the growth in test [7] was 99.7%; in test [8], 81.8%.
For `C=C1C(=O)O[C@H]2[C@H]1CC/C(COC(=O)NCc1ccc(Cn3c(=O)sn(-c4ccc(C#N)cc4)c3=O)cc1)=C\CC[C@@]1(C)O[C@@H]21`, the growth was 28.1% in test [1]; 60.4% in test [2]; 59.6% in test [3]; 24.1% in test [4]; 27.5% in test [5]; 25.4% in test [6]. For the same compound, the growth in test [7] was 104%; in test [8], 101%.
Take `Cc1ccc(-c2nc(-c3cn(C)c4ncccc34)cs2)cc1`: the growth in test [1] is -3.08% [100 µM] (active); in test [2], -42.1% [100 µM] (active); in test [3], -39.5% [100 µM] (active); in test [4], -11.6% [100 µM] (active); in test [5] it was -18% [100 µM] (active); in test [6] it was -73.1% [100 µM] (active). The growth was -67.9% [100 µM] (active) in test [7] and -55.5% [100 µM] (active) in test [8].
For the compound `Cc1cc(Nc2ccc(C(=O)N3CCCC3)cc2)nc(NCCCNc2ccnc3cc(Cl)ccc23)n1`, the growth in test [1] is 77.8%; in test [2], 84.6%; in test [3], 79.6%; in test [4], 95.9%; in test [5] it was 51.6%; in test [6], 54.5%. For the same compound, the growth is 80.9% in test [7] and 87.4% in test [8].
`O=C(O)COc1ccc(Cl)c(Cl)c1`: the growth in test [1] was 95.7%; in test [2], 120%; in test [3], 104%; in test [4] it was 109%; in test [5], 108%; in test [6], 109%. For the same compound, the growth in test [7] is 106%; in test [8] it was 110%.
As to `OCCNCCNC(Cc1ccc(Cl)cc1)c1ccccc1` (configuration not stated), the growth was 44.6% in test [1]; 79.7% in test [2]; 98.6% in test [3]; 107% in test [4]; 85.1% in test [5]; 75.7% in test [6]. Besides, the growth in test [7] is 91.6%; in test [8] it was 90.4%.
As to `CCc1ccc(CCC(=O)Nc2ncc(Cc3ccccc3)s2)o1`, the growth is 42.5% in test [1]; 63.5% in test [2]; -54.8% (active) in test [3]; 28% in test [4]; 18.7% in test [5]; 23.4% in test [6]. The growth in test [7] was 35.6%; in test [8], 18.4%.
Take `C=C(C)[C@@H]1CC[C@]2(C(=O)N3CCN(C)CC3)CC[C@]3(C)[C@H](CC[C@@H]4[C@@]5(C)CC[C@H](OC(=O)c6ccccc6C(=O)O)C(C)(C)[C@@H]5CC[C@]43C)[C@@H]12`: the growth was 102% in test [1]; 111% in test [2]; 99.3% in test [3]; 101% in test [4]; 96.4% in test [5]; 90.8% in test [6]. Moreover, the growth in test [7] and in test [8] was 106% each time.
Turning to `CC1=CCC(OC(=O)C(C)(C)CC(O)(C(C)O)C(O)C2(C)C=CC(Cc3ccc(C(C)C)cc3)(C(C)C)CC2)(C(C)C)CC1` (configuration not stated), the growth in test [1] was 98.9%; in test [2] it was 109%; in test [3], 94.1%; in test [4] it was 92.6%; in test [5] it was 102%; in test [6], 93.7%. In addition, the growth in test [7] was 103%; in test [8] it was 105%.
As for `Cc1ccc(C)c(/C=C2\CN(C(=O)OC(C)(C)C)C/C(=C\c3cc(C)ccc3C)C2=O)c1`, the growth in test [1] is 61.4%; in test [2] it was 85.5%; in test [3] it was -9.21% (active); in test [4], 18.5%; in test [5] it was 23.3%; in test [6], -16.7% (active). Also, the values for the growth in test [7] and in test [8] were 52.2% and 16.7%, respectively.

The values above are taken from PubChem BioAssay (NCI).
